Compounds without any hit were thinned out: in the full panel of roughly 79,000, 15% have a hit. A number with no mark means an inactive call. Cut-off read from the data, not from the text of the source: active = growth inhibition above about 70%; inactive = the rest. Where a SMILES comes first, the peptide text is derived from it. [ ]: non-standard residue; d: D form. ξ: configuration not given here. ξV = CC(C)C(N)C(=O)O
assay: NCI Yeast Anticancer Drug Screen. Data for the rad50 strain (AID 155);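 note: 0% = growth of vehicle-only cultures of the same strain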; conditions: S. cerevisiae rad50 strain growth inhibition; at 50.0 µM; hits give high values
Method in brief: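 A DNA repair-deficient yeast mutant serves as the test organism; compound-induced growth inhibition is calculated against vehicle-treated cells.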

| Compound | growth inhibition [%] |
| --- | --- |
| Nc1nc(N)nc(-c2ccc([N+](=O)[O-])o2)n1 | 41.8 |
| O=C(O)CC1C(=O)OC2C3COC(=O)c4cc(O)c(O)c(O)c4-c4c(cc(O)c(O)c4O)C(=O)OC2C(OC(=O)c2cc(O)c(O)c4c2C1C(O)C(=O)O4)C(OC(=O)c1cc(O)c(O)c(O)c1)O3 (stereo not given) | 24.4 |
| CSc1ncnc2c1ncn2CCC(=O)O | -33.9 |
| CCN(CC)C(=O)C(C)n1cc(C)c(=O)[nH]c1=O (stereo not given) | -32.2 |
| Cc1ccc(C(=O)c2ccccc2)cc1 | 26.1 |
| Nc1cnccc1NCC(O)c1ccccc1 (stereo not given) | 9.95 |
| N#Cc1cc([N+](=O)[O-])ccc1NC(=O)/C(=N\NC(=O)c1ccncc1)C(c1cnc2ccc([N+](=O)[O-])cc2n1)[N+](=O)[O-] (stereo not given) | 8.6 |
| C=C(CN(C)C)c1ccccn1 | -11.9 |
| Nc1ccc(N=Nc2ccc(OCCN(CCO)CCO)cc2)c(N)n1 | 23.8 |
| CC1Cn2c(nccc2=O)S1 (stereo not given) | -15.1 |
| CC(C)C1c2ccccc2C(=O)C1C(N)=O (stereo not given) | -16.9 |
| CCN(CC)S(=O)(=O)c1ccc(N)cc1 | 26.1 |
| CC(C)C(N)C(=O)NCC(=O)NCC(=O)O (stereo not drawn) (H-[ξV]-Gly-Gly-OH) | -9.4 |
| CN1CC2(CO)C(c3ccccn3)N(C)C(c3ccccn3)C(CO)(C1)C2O (stereo not given) | 2.5 |
| CCCCN1C(=O)c2cc(=O)[nH]c(O)c2C1C (stereo not given) | -19.4 |
| CCCCCN(CCCCC)CC(O)c1cc(-c2ccccc2)nc2c(Cl)cc(Cl)cc12 (stereo not given) | 42 |
| O=C(Nc1cccc(O)c1)C(O)C(O)C(O)C(O)CO (stereo not given) | -10.8 |
| CCN(CC)CCSc1cc(C)c2ccc(N)nc2n1 | -5.65 |
| CCN1CCCN(CC)C1=O | 6.1 |
| C[Si](C)(C)O[Si](C)(C)CCl | -28.9 |

| Compound | growth inhibition [%] |
| --- | --- |
| CCN(CC)C(=O)Cn1c2c(c3ccccc31)CCCC2 | 33.4 |
| COc1cc(O)c(C(=O)C2Cc3ccccc32)c(OC)c1 (stereo not given) | -20.6 |
| C=C/C=N/Nc1ccc([N+](=O)[O-])cc1[N+](=O)[O-] | 2.5 |
| NCCCCC(N)C(=O)O (stereo not given) | 7.4 |
| CCOC(=O)c1c(O)csc1C | -7.75 |
| CC(=O)OC(C)(C)[C@@H]1CC[C@H](C)C2=C(C1)[C@@H](C)CC2 | -13.8 |
| NCc1ccc(S(=O)(=O)Nc2cc(Br)cc(Br)c2)cc1 | 16.4 |
| COc1ccc(-n2[nH]nc(C(N)=O)c2=O)cc1 | 7.6 |
| CN(C)Cc1cc(C(C)(C)CC(C)(C)C)cc(Br)c1O | 33 |
| Cc1cc2[nH]c3c(C#N)c4c(c(=O)n3c2cc1C)CCCC4 | 10.1 |
| COc1ccc(/C=C2\C(=O)N(C(=O)c3ccc(NC(C)=O)cc3)N=C2C)cc1 | -27.6 |
| CC(O)CSCC(C)O (stereo not given) | 10.1 |
| NNC(=S)N/N=C/C(Cl)=C(\Cl)C(=O)O | -2.2 |
| COc1ccc(N)c(C(O)CCNC(C)=O)c1 (stereo not given) | -20.1 |
| CCOc1ccc(N2N=C(C)CCC2=O)cc1 | 6.2 |
| N#CCC(=O)N/N=C(\C(=O)Nc1ccc(Cl)c(Cl)c1)C1CN(c2ccccc2)N=C1N (stereo not given) | 24.4 |
| CC(C)CCCC(C)C1CCC2C3CC=C4CC(P(=O)(c5ccccc5)c5ccccc5)CCC4(C)C3CCC12C (stereo not given) | 10.3 |
| O=C(N/N=C/c1ccccn1)c1ccccc1 | -1.2 |
| CCCCNC(C(=O)c1ccccc1)c1ccccc1 (stereo not given) | 4.85 |
| CN1CCC=C(COC(=O)C(C)(C)C)C1 | 1.8 |

assay: NCI Yeast Anticancer Drug Screen. Data for the mec2-1 strain (AID 157); conditions: S. cerevisiae mec2-1 strain, at 50.0 µM, hits give high values
Method in brief: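 Compounds were applied to mec2-1 yeast cells. Their growth was then compared with that of vehicle-treated cultures to give growth inhibition.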

| Compound | growth inhibition [%] |
| --- | --- |
| Nc1nc(N)nc(-c2ccc([N+](=O)[O-])o2)n1 | 10.8 |
| O=C(O)CC1C(=O)OC2C3COC(=O)c4cc(O)c(O)c(O)c4-c4c(cc(O)c(O)c4O)C(=O)OC2C(OC(=O)c2cc(O)c(O)c4c2C1C(O)C(=O)O4)C(OC(=O)c1cc(O)c(O)c(O)c1)O3 (stereo not given) | 2.8 |
| CSc1ncnc2c1ncn2CCC(=O)O | 11.4 |
| CCN(CC)C(=O)C(C)n1cc(C)c(=O)[nH]c1=O (stereo not given) | -39.2 |
| Cc1ccc(C(=O)c2ccccc2)cc1 | 23.5 |
| Nc1cnccc1NCC(O)c1ccccc1 (stereo not given) | -5.9 |
| N#Cc1cc([N+](=O)[O-])ccc1NC(=O)/C(=N\NC(=O)c1ccncc1)C(c1cnc2ccc([N+](=O)[O-])cc2n1)[N+](=O)[O-] (stereo not given) | 11.4 |
| C=C(CN(C)C)c1ccccn1 | -5.45 |
| Nc1ccc(N=Nc2ccc(OCCN(CCO)CCO)cc2)c(N)n1 | -22.8 |
| CC1Cn2c(nccc2=O)S1 (stereo not given) | -14.2 |
| CC(C)C1c2ccccc2C(=O)C1C(N)=O (stereo not given) | -11.4 |
| CCN(CC)S(=O)(=O)c1ccc(N)cc1 | 2.15 |
| CC(C)C(N)C(=O)NCC(=O)NCC(=O)O (stereo not drawn) (H-[ξV]-Gly-Gly-OH) | -22.2 |
| CN1CC2(CO)C(c3ccccn3)N(C)C(c3ccccn3)C(CO)(C1)C2O (stereo not given) | 16.4 |
| CCCCN1C(=O)c2cc(=O)[nH]c(O)c2C1C (stereo not given) | 6.35 |
| CCCCCN(CCCCC)CC(O)c1cc(-c2ccccc2)nc2c(Cl)cc(Cl)cc12 (stereo not given) | -1.1 |
| O=C(Nc1cccc(O)c1)C(O)C(O)C(O)C(O)CO (stereo not given) | 14.4 |
| CCN(CC)CCSc1cc(C)c2ccc(N)nc2n1 | -24 |
| CCN1CCCN(CC)C1=O | 4.15 |
| C[Si](C)(C)O[Si](C)(C)CCl | -12.4 |

| Compound | growth inhibition [%] |
| --- | --- |
| CCN(CC)C(=O)Cn1c2c(c3ccccc31)CCCC2 | -30.4 |
| COc1cc(O)c(C(=O)C2Cc3ccccc32)c(OC)c1 (stereo not given) | 12.5 |
| C=C/C=N/Nc1ccc([N+](=O)[O-])cc1[N+](=O)[O-] | 5.4 |
| NCCCCC(N)C(=O)O (stereo not given) | 9.25 |
| CCOC(=O)c1c(O)csc1C | -6.35 |
| CC(=O)OC(C)(C)[C@@H]1CC[C@H](C)C2=C(C1)[C@@H](C)CC2 | -30.9 |
| NCc1ccc(S(=O)(=O)Nc2cc(Br)cc(Br)c2)cc1 | 14.8 |
| COc1ccc(-n2[nH]nc(C(N)=O)c2=O)cc1 | -2.5 |
| CN(C)Cc1cc(C(C)(C)CC(C)(C)C)cc(Br)c1O | 21.4 |
| Cc1cc2[nH]c3c(C#N)c4c(c(=O)n3c2cc1C)CCCC4 | 18.5 |
| COc1ccc(/C=C2\C(=O)N(C(=O)c3ccc(NC(C)=O)cc3)N=C2C)cc1 | -36.2 |
| CC(O)CSCC(C)O (stereo not given) | -4.2 |
| NNC(=S)N/N=C/C(Cl)=C(\Cl)C(=O)O | -13.2 |
| COc1ccc(N)c(C(O)CCNC(C)=O)c1 (stereo not given) | -23.2 |
| CCOc1ccc(N2N=C(C)CCC2=O)cc1 | 1.9 |
| N#CCC(=O)N/N=C(\C(=O)Nc1ccc(Cl)c(Cl)c1)C1CN(c2ccccc2)N=C1N (stereo not given) | 6.9 |
| CC(C)CCCC(C)C1CCC2C3CC=C4CC(P(=O)(c5ccccc5)c5ccccc5)CCC4(C)C3CCC12C (stereo not given) | -9.9 |
| O=C(N/N=C/c1ccccn1)c1ccccc1 | 23.6 |
| CCCCNC(C(=O)c1ccccc1)c1ccccc1 (stereo not given) | 17.1 |
| CN1CCC=C(COC(=O)C(C)(C)C)C1 | 4.9 |

— PubChem BioAssay (NCI)
